Measured values reported in PubChem BioAssay (EPA / NIEHS).
Calls of active or inactive are those of the source. Rule for the calls: active = hit-call score of the fitted dose curve at least 0.9, where 1 is the maximum; inactive = score below 0.9.

Tests used:
[1] = read-out: TIMP metallopeptidase inhibitor 2 (TIMP2), TIMP2 (gene 7077); assay: BSK_KF3CT_TIMP2: BioMAP Diversity Plus: KF3CT Assay for TIMP metallopeptidase inhibitor 2 (TIMP2) Biomarker Activity (AID 2283071); details: primary human keratinocytes with fibroblasts; actives raise or lower the signal
Outline: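 Co-culture of human primary keratinocytes and foreskin fibroblasts, measured 24 h after chemical dosing. TIMP-2 quantified by ELISA and fitted in both directions relative to DMSO. Cytotoxicity checked in parallel cultures by SRB total-protein staining.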

[2] = read-out: Transforming growth factor beta 1 (TGFb1), TGFB1 (gene 7040); assay: BSK_KF3CT_TGFb1: BioMAP Diversity Plus: KF3CT Assay for Transforming growth factor beta 1 (TGFb1) Biomarker Activity (AID 2283072); details: primary human keratinocytes with fibroblasts; actives raise or lower the signal
Outline: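 Human keratinocyte/foreskin fibroblast co-culture; TGF-b1 measured by ELISA 24 h after dosing, fitted bidirectionally versus DMSO. Cytotoxicity checked in parallel cultures by total protein (SRB staining, 560 nm).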

[3] = read-out: C-C motif chemokine 2 (Homo sapiens) (UniProt P13500); assay: BSK_KF3CT_MCP1: BioMAP Diversity Plus: KF3CT Assay for Monocyte Chemoattractant Protein 1 (MCP1/CCL2) Biomarker Activity (AID 2283073); details: primary human keratinocytes with fibroblasts; actives raise or lower the signal
Outline: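 ELISA readout of MCP-1 after 24 h chemical dosing of a human skin primary co-culture of keratinocytes and foreskin fibroblasts. Activity was fitted in both directions against DMSO.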

[4] = read-out: Matrix Metallopeptidase 9 (MMP9), MMP9 (gene 4318); assay: BSK_KF3CT_MMP9: BioMAP Diversity Plus: KF3CT Assay for Matrix Metallopeptidase 9 (MMP9) Biomarker Activity (AID 2283074); details: primary human keratinocytes with fibroblasts; actives raise or lower the signal;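 for AC50: MMP9 protein level quantified by ELISA in the co-culture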
Outline: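 Human keratinocyte and foreskin fibroblast co-culture exposed to chemicals for 24 h; MMP9 biomarker measured by ELISA, bidirectional fitting relative to DMSO; cytotoxicity tracked by SRB total protein staining in parallel cultures.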

[5] = read-out: urokinase plasminogen activator (uPA), PLAU (gene 5328); assay: BSK_KF3CT_uPA: BioMAP Diversity Plus: KF3CT Assay for urokinase plasminogen activator (uPA) Biomarker Activity (AID 2283075); details: primary human keratinocytes with fibroblasts; actives raise or lower the signal
Outline: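 Primary human keratinocyte/foreskin fibroblast co-culture exposed to chemical; uPA measured by ELISA at 24 h. Bidirectional fit versus DMSO, with parallel SRB total-protein staining for cytotoxicity.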

CD40, CD40 (gene 958) [6] = assay: BSK_LPS_CD40: BioMAP Diversity Plus: LPS Assay for CD40 Biomarker Activity (AID 2283076); details: primary human HUVEC with PBMC; actives raise or lower the signal
Outline: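 Cells were dosed, incubated 24 h, then assayed for CD40 by ELISA. Gain or loss of signal was analysed relative to DMSO controls. The culture paired human umbilical vein endothelium with peripheral blood mononuclear cells.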

[7] = read-out: E-selectin (Homo sapiens) (UniProt P16581); assay: BSK_LPS_Eselectin: BioMAP Diversity Plus: LPS Assay for Eselectin Biomarker Activity (AID 2283077); details: primary human HUVEC with PBMC; actives raise or lower the signal
Outline: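 Primary human vascular co-culture (endothelium plus PBMC) was dosed with chemical, then E-selectin quantified by ELISA at 24 h. Endpoint values derive from bidirectional curve fitting relative to DMSO.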

[8] = read-out: Interleukin-8 (IL8), CXCL8 (gene 3576); assay: BSK_LPS_IL8: BioMAP Diversity Plus: LPS Assay for Interleukin-8 (IL8) Biomarker Activity (AID 2283078); details: primary human HUVEC with PBMC; actives raise or lower the signal
Outline: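 Readout is IL-8 by ELISA, taken 24 h after compounds were added to LPS-stimulated endothelial/PBMC co-cultures. Both increases and decreases relative to DMSO control were scored through bidirectional fitting.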

[9] = BSK_LPS_SRB: Viability Assessment in the BioMAP Diversity Plus: LPS Assay (AID 2283079); details: primary human HUVEC with PBMC;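 note: total protein by sulforhodamine B absorbance as a cytotoxicity measure; measured one day after compound addition; fitted in both directions against DMSO so loss or gain of signal counts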
Outline: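 Readout is SRB absorbance at 560 nm (0.1% stain, TCA-fixed parallel cultures) as a total-protein cytotoxicity measure. Cells: primary human umbilical vein endothelium plus peripheral blood mononuclear cells, 24 h after chemical exposure; DMSO served as baseline.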

[10] = read-out: Interleukin-1 alpha (IL1a), IL1A (gene 3552); assay: BSK_LPS_IL1a: BioMAP Diversity Plus: LPS Assay for Interleukin-1 alpha (IL1a) Biomarker Activity (AID 2283080); details: primary human HUVEC with PBMC; actives raise or lower the signal
Outline: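 ELISA read-out of IL-1 alpha from a human primary vascular co-culture (endothelium plus PBMC) under LPS, sampled 24 hours post-dosing. Activity was fitted in both directions relative to DMSO controls.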

[11] = read-out: Monocyte Chemoattractant Protein-1 (MCP1), CCL2 (gene 6347); assay: BSK_LPS_MCP1: BioMAP Diversity Plus: LPS Assay for Monocyte Chemoattractant Protein-1 (MCP1) Biomarker Activity (AID 2283081); details: primary human HUVEC with PBMC; actives raise or lower the signal;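 for AC50: secreted MCP-1 protein quantified by ELISA in culture supernatant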
Outline: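 Human endothelial–PBMC co-cultures were dosed with chemical, then LPS-driven MCP-1 levels were quantified by ELISA at 24 h. Activity in either direction was fitted versus DMSO negative control.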

[12] = BSK_LPS_PGE2: BioMAP Diversity Plus: LPS Assay for Prostaglandin E2 (PGE2) Biomarker Activity (AID 2283082); details: primary human HUVEC with PBMC; actives raise or lower the signal;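 for AC50: secreted prostaglandin E2 measured by ELISA in LPS-stimulated co-culture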
Outline: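 HUVEC plus human PBMC co-culture stimulated with LPS; secreted PGE2 quantified by ELISA 24 h after chemical dosing. Activity fitted bidirectionally against DMSO baseline; parallel SRB staining (0.1% SRB after 10% TCA fixation, 560 nm) flags overt cytotoxicity.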

[13] = read-out: Tissue Factor, F3 (gene 2152); assay: BSK_LPS_TissueFactor: BioMAP Diversity Plus: LPS Assay for Tissue Factor Biomarker Activity (AID 2283084); details: primary human HUVEC with PBMC; actives raise or lower the signal
Outline: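 ELISA signal for cell-surface Tissue Factor (CD142) was read 24 h after compound dosing of an LPS-stimulated human endothelial–PBMC primary co-culture. Gain or loss of signal was scored relative to DMSO.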

[14] = read-out: Tumor necrosis factor (Homo sapiens) (UniProt P01375); assay: BSK_LPS_TNFa: BioMAP Diversity Plus: LPS Assay for Tumour Necrosis Factor alpha (TNFa) Biomarker Activity (AID 2283085); details: primary human HUVEC with PBMC; actives raise or lower the signal
Outline: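 Human umbilical vein endothelial cells co-cultured with PBMC and stimulated with LPS. TNFa was measured by ELISA 24 h after chemical dosing, fitted bidirectionally relative to DMSO.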

[15] = read-out: Vascular cell adhesion molecule 1 (VCAM1), VCAM1 (gene 7412); assay: BSK_LPS_VCAM1: BioMAP Diversity Plus: LPS Assay for Vascular cell adhesion molecule 1 (VCAM1) Biomarker Activity (AID 2283086); details: primary human HUVEC with PBMC; actives raise or lower the signal
Outline: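 Human umbilical vein endothelial cells co-cultured with PBMC and stimulated with LPS; VCAM-1 measured by ELISA 24 h after dosing. Bidirectional curve fitting against DMSO baseline; cytotoxicity tracked in parallel by SRB total-protein staining.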

CD40, CD40 (gene 958) [16] = assay: BSK_SAg_CD40: BioMAP Diversity Plus: SAg Assay for CD40 Biomarker Activity (AID 2283088); details: primary human HUVEC with PBMC; actives raise or lower the signal
Outline: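 Compounds were dosed onto a human primary endothelial–PBMC co-culture, and after 24 h CD40 was quantified by ELISA using a fluorescence signal. Activity in either direction was fitted relative to DMSO.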

CD69, CD69 (gene 969) = assay: BSK_SAg_CD69: BioMAP Diversity Plus: SAg Assay for CD69 Biomarker Activity (AID 2283089); details: primary human HUVEC with PBMC; actives raise or lower the signal;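 for AC50: cell surface CD69 protein quantified by ELISA with fluorescence detection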
Outline: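 ELISA, fluorescence read-out: CD69 on human umbilical vein endothelial cell + PBMC co-culture, 24 h post-dosing. Gain or loss of signal fitted bidirectionally against DMSO baseline.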

[17] = read-out: Monocyte Chemoattractant Protein-1 (MCP1), CCL2 (gene 6347); assay: BSK_SAg_MCP1: BioMAP Diversity Plus: SAg Assay for Monocyte Chemoattractant Protein-1 (MCP1) Biomarker Activity (AID 2283090); details: primary human HUVEC with PBMC; actives raise or lower the signal
Outline: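 MCP-1 levels in the endothelial–PBMC SAg co-culture were quantified by ELISA at 24 h post-dosing; both increases and decreases versus DMSO scored. Cytotoxicity monitored by SRB total protein in parallel cultures.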

CD38, CD38 (gene 952) = assay: BSK_SAg_CD38: BioMAP Diversity Plus: SAg Assay for CD38 Biomarker Activity (AID 2283087); details: primary human HUVEC with PBMC; actives raise or lower the signal
Outline: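 Human HUVEC plus PBMC co-culture stimulated with superantigen; CD38 measured by ELISA 24 h after chemical dosing. Fluorescence read-out, bidirectional fit against DMSO; cytotoxicity tracked in parallel by SRB and Alamar Blue.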

[18] = read-out: Macrophage colony-stimulating factor (MCSF), CSF1 (gene 1435); assay: BSK_LPS_MCSF: BioMAP Diversity Plus: LPS Assay for Macrophage colony-stimulating factor (MCSF) Biomarker Activity (AID 2283083); details: primary human HUVEC with PBMC; actives raise or lower the signal
Outline: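 ELISA readout of M-CSF after 24 h compound exposure in a human endothelial/PBMC co-culture. Activity, in either direction, is fitted relative to DMSO vehicle.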

Measured: AC50

Chain of E-selectin (Homo sapiens) (P16581 whole entry, looked up): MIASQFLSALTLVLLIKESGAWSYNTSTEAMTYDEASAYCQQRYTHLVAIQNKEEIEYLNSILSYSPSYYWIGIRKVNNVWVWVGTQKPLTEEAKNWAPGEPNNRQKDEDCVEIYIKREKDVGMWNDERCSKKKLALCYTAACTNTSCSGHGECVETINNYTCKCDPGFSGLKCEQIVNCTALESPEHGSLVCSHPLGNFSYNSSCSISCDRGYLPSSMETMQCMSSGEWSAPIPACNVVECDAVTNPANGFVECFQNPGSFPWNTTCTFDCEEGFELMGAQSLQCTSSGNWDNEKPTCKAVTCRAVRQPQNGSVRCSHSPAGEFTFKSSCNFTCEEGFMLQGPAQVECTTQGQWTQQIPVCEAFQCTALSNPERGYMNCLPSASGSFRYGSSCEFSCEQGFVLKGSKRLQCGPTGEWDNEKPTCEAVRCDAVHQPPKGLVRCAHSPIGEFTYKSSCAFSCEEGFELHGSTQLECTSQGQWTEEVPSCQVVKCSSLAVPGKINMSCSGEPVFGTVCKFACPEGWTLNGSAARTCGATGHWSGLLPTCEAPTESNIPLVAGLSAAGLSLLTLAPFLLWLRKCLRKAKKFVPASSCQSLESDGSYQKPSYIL
Chain of Tumor necrosis factor (Homo sapiens) (P01375 whole entry, looked up): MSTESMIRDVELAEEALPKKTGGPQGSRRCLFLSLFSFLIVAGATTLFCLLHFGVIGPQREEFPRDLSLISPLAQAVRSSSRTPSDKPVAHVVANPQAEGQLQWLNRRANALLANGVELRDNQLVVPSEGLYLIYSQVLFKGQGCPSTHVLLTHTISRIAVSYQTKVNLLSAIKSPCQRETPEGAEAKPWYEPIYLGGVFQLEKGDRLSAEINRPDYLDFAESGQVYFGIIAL

OC12N=C(c3ccccc3)SC1Cc1cc(Cl)ccc12 (centres undefined)
active: CD40, CD40 (gene 958) [6] 16.8 µM | [10] 25.3 µM | [15] 10.3 µM | CD40, CD40 (gene 958) [16] 20 µM
not listed: CD38, CD38 (gene 952) | [18]
inactive: all other assays above

CCCCCCCCCC(=O)O
not listed: [11] | CD38, CD38 (gene 952) | [18]
inactive: all other assays above

Cc1occc1C(=O)Nc1ccc(C(=O)N2CCC(F)(F)/C(=C\C(=O)N3CCC(N4CCCCC4)CC3)c3ccccc32)cc1
not listed: [9] | [18]
inactive: all other assays above

O=C1O[C@H]([C@@H](O)CO)C(O)=C1O
not listed: [1] | [18]
inactive: all other assays above

CN1C(=O)N(c2ccccc2Br)Cc2cnc(Nc3ccc4c(c3)OCC(CO)O4)nc21 (centres undefined)
active: [2] 15.3 µM | [3] 31 µM | [4] 6.07 µM | [5] 12.4 µM | CD40, CD40 (gene 958) [6] 7.42 µM | [7] 7.07 µM | [8] 6.07 µM | [9] 4.68 µM | [10] 9.1 µM | [12] 3.63 µM | [13] 3.52 µM | [14] 3.14 µM | [15] 7.92 µM | CD38, CD38 (gene 952) 2.36 µM | CD40, CD40 (gene 958) [16] 2.19 µM | CD69, CD69 (gene 969) 2.08 µM | [17] 1.9 µM

CCOC(=O)O[C@H](C)OC(=O)c1ccc2c(c1)cc(C(=O)NC1CCN(C(C)C)CC1)n2Cc1cc(-c2ccc(Cl)s2)on1
active: [2] 6.7 µM | [3] 5.86 µM | [4] 8.39 µM | [5] 8.14 µM | CD40, CD40 (gene 958) [6] 6.74 µM | [7] 10.4 µM | [8] 6.76 µM | [9] 5.61 µM | [10] 6.55 µM | [11] 8.72 µM | [12] 7.65 µM | [13] 10.9 µM | [14] 10.1 µM | [15] 6.25 µM | CD40, CD40 (gene 958) [16] 6.99 µM | CD69, CD69 (gene 969) 6.44 µM | [17] 7.11 µM

CN1C(=O)CC[C@H]1c1cccnc1
not listed: [1] | [11]
inactive: all other assays above

NCc1cccc(C2CCN(C(=O)c3ccc(C#Cc4ccccc4F)o3)CC2)c1
inactive: [12]
active: [2] 10.4 µM | [3] 20 µM | [4] 11.3 µM | [5] 11.1 µM | CD40, CD40 (gene 958) [6] 8.42 µM | [7] 35.6 µM | [8] 25.8 µM | [9] 15.3 µM | [10] 17.1 µM | [11] 16.1 µM | [18] 26 µM | [13] 28.2 µM | [14] 27.7 µM | [15] 24.6 µM | CD40, CD40 (gene 958) [16] 15.3 µM | CD69, CD69 (gene 969) 22.1 µM | [17] 28 µM

Clc1cc(Cl)c2c(c1)N=C1CCCCCN1C2
not listed: [1] | [11] | CD38, CD38 (gene 952) | [18]
inactive: all other assays above

CCCOC(=O)c1cc(O)c(O)c(O)c1
active: [2] 1.53 µM | [5] 3.97 µM | [12] 4.97 µM | [17] 29 µM
not listed: [1] | CD38, CD38 (gene 952) | [18]
inactive: all other assays above

CC(=O)N1CCN(c2ccc(OC[C@H]3CO[C@](Cn4ccnc4)(c4ccc(Cl)cc4Cl)O3)cc2)CC1
inactive: [3] | [12]
active: [2] 29.2 µM | [4] 29.8 µM | [5] 30.8 µM | CD40, CD40 (gene 958) [6] 11.8 µM | [7] 32.2 µM | [8] 29.9 µM | [9] 20 µM | [10] 35.6 µM | [11] 31 µM | [13] 33 µM | [14] 36.7 µM | [15] 28.1 µM | CD38, CD38 (gene 952) 27.4 µM | CD40, CD40 (gene 958) [16] 24.1 µM | CD69, CD69 (gene 969) 25.4 µM | [17] 30.1 µM

CCCCOC(=O)CC(CC(=O)OCCCC)(OC(C)=O)C(=O)OCCCC
not listed: [1] | [11] | [18]
inactive: all other assays above
